ATXN viability: Viability Counterscreen for Primary qHTS for Inhibitors of ATXN expression | actives 0.49% (n = 400,000) | S2 cells (HEK-293 line with an ATXN2-luciferase reporter) viability, CellTiter-Fluor protease fluorescence, 24 h | Potency, µM (series often up to 56.7 µM), actives largely listed as cytotoxic; note: nearly all actives have a fitted effect of over 40% in size
HepG2 tox: qHTS for Inhibitors of TGF-b: Cytotox Counterscreen; Potency, µM (titrated, usually from 46.1 µM), for the others: top-dose activity change, negative = cytotoxicity, actives largely listed as cytotoxic; HepG2 CAGA-GFP viability, ATP luminescence, 18 h; actives 0.76% (n = 410,000)
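HepG2 CAGA-GFP cells (1000/well, DMEM with 1% FBS) received compound, then TGF-beta at 500 pg/mL final, and were incubated 18 hours at 37 degrees C. Viability was read by CellTiter-Glo luminescence. Media-only wells were set as complete cell-killing and DMSO as no toxicity.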
TGFb SMAD3 inh: qHTS for Inhibitors of TGF-b; Potency, µM (titrated, usually from 46.1 µM), for the others: at the highest dose activity, negative = inhibition, most hits filed as inhibitors; HepG2 CAGA-GFP TGF-b/SMAD3 reporter, GFP fluorescence, 18 h; TGF-beta stimulated, 500 pg/mL final; actives 1.2% (n = 410,000); note: % is set by controls: 0 for no effect and ±100 for the full control effect; nearly all actives have a fitted effect of over 65% in size
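HEPG2 CAGA-GFP, 1000 cells/well; 2 h settle, 37 C; cpd via pin tool; TGF-b 500 pg/mL final; 18 h, 37 C; GFP imaging ex488/em500-530; %Activity normalised to -TGF-b and +DMSO controls; CRC fit, curve class.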
ATXN2 expr inh: Primary qHTS for Inhibitors of ATXN expression; HEK-293 ATXN2-luciferase reporter, luminescence, 24 h; Potency, µM (top dose mostly 57 µM), without a hit: top-dose activity change, negative = inhibition, usual class: inhibitors; actives 0.72% (n = 360,000); note: % is set by controls: 0 for no effect and ±100 for the full control effect; nearly all actives have a fitted effect of over 55% in size
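ATXN2-luciferase reporter cells (luciferase flanked by upstream and downstream ATXN2 gene portions) were treated 24 h at 37 °C with compounds at up to 57 uM. SteadyGlo luminescence gave expression; GF-AFC fluorescence gave viability.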
DT40 TDP1 CPT: qHTS for Inhibitors of human tyrosyl-DNA phosphodiesterase 1 (TDP1): qHTS in cells in presence of CPT | chicken DT40 Tdp1-/-;hTDP1 cells + 20 nM CPT, ATP luminescence, 48 h | Potency, µM (series often up to 46.2 µM), for inactives: at the highest dose activity change, negative = growth inhibition, usual class: inhibitors | actives 12% (n = 420,000) | AID 686979, 2013; note: % is set by controls: 0 for no effect and ±100 for the full control effect; nearly all actives have a fitted effect of over 55% in size
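Chicken DT40 Tdp1-/- cells stably complemented with human TDP1 were seeded at 400 cells/well in medium containing 20 nM camptothecin, exposed to pin-transferred compounds, and grown at 37 °C for at least 48 hr. Viability was read as ATP luminescence.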
DT40 TDP1 no CPT: qHTS for Inhibitors of human tyrosyl-DNA phosphodiesterase 1 (TDP1): qHTS in cells in absence of CPT; actives 15% (n = 420,000); AID 686978, 2013; Potency, µM (doses to about 46.2 µM), for the others: at the highest dose activity change, negative = growth inhibition, usual class: inhibitors; DT40 Tdp1-/- hTDP1 cells, no CPT, ATP luminescence, 48 h; note: % is set by controls: 0 for no effect and ±100 for the full control effect; nearly all actives have a fitted effect of over 55% in size
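No-CPT arm: Tdp1-/-;hTDP1 DT40 cells (400/well) plus compounds, incubated ≥48 hr at 37 °C. Readout CellTiter-Glo luminescence.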
* marks the source's active call; other numbers are inactive results; i = inactive; ? = inconclusive; nt = no result shown. Only some compounds are listed: those with a hit (about 17% of all), similar ones and a draw of the others. Calls come from the whole dose curve; as a rule, active = well fitted curve in the direction sought with a large enough effect; inconclusive = small, poorly fitted or top-dose-only effect, or another doubt; inactive = no such curve, though single readings can be large; an effect the other way counts as inactive or inconclusive. Potency is the fitted concentration of half-maximal effect.

SMILES | ATXN viability | HepG2 tox | TGFb SMAD3 inh | ATXN2 expr inh | DT40 TDP1 CPT | DT40 TDP1 no CPT
CCC1/C=C/C=CCC(C)C(O)[C@@](C)(O)C(=O)C(C)C(O)C(C)C(=O)C(C)C(O)C(C)C=CC(=O)O[C@H]2C(C)C(CC1)O[C@]1(CCC(C)C(CC(C)O)O1)C2C (some centres not stated) | nt | nt | nt | nt | 0.0073µM* | 0.0058µM*
Cc1cccc(CN2C(=O)CN=C(c3ccccc3)c3cc(Cl)ccc32)c1 | nt | -41% | 16µM* | nt | ? | 16µM*
CC(=O)Cc1c[nH]c2ccccc12 | nt | -6% | -16% | nt | ? | ?
COc1ccc(CCn2c(O)c(C=Nc3ccc(F)cc3)c(=O)[nH]c2=O)cc1OC | i | -1% | -24% | nt | ? | ?
Cc1ccc(Cn2nc(C)c(C=O)c2Cl)cc1 | ? | 3% | -23% | 13% | 31% | -2%
COc1ccc(OCC(=O)N2CCN(CCc3ccccn3)CC2)cc1 | i | 15% | -3% | -4% | 5% | -15%
O=C(COC(=O)Cc1ccccc1)NCCNC(=O)COC(=O)Cc1ccccc1 | i | 5% | -15% | 11% | 18% | 10%
CN(C(=O)Cc1ccc(Cl)c(Cl)c1)[C@H](CN1CCCC1)c1cccc(N=C=S)c1 | nt | nt | nt | nt | 12µM* | 13µM*
Cc1ccc(CNC(=O)CCCn2c(=O)c3sccc3n(CC(=O)Nc3c(C)cccc3C)c2=O)cc1 | nt | 3% | 1% | nt | -2% | -16%
CN1CCN(c2oc(-c3ccc(COc4ccccc4)o3)nc2C#N)CC1 | ? | -27% | 43% | -21% | ? | ?
COc1ccc(NC(=O)N2CCC3(CC2)OCCO3)cc1 | i | 2% | 1% | 28% | ? | -1%
COc1cc2cc(c1Cl)N(C)C(=O)C[C@H](OC(=O)C(C)C)[C@]1(C)O[C@H]1[C@H](C)[C@@H]1C[C@@](O)(NC(=O)O1)[C@H](OC)C=CC=C(C)C2 | nt | nt | nt | -28% | nt | nt
Cc1nnc2n1-c1sc(CCc3ccc(CC(C)C)cc3)cc1C(c1ccccc1Cl)=NC2C (configuration not stated) | 32µM* | nt | nt | 35µM* | ? | 12µM*
C=C(C)[C@H]1Cc2c(ccc3c2O[C@@H]2COc4cc(OC)c(OC)cc4[C@@H]2C3=O)O1 | ? | nt | nt | ? | 0.24µM* | 0.24µM*
NC(Cc1ccc(F)cc1)c1csc(Nc2ncccn2)n1 (configuration not stated) | i | -23% | ? | ? | 7.3µM* | 5.8µM*
Cc1ccc(C)c(S(=O)(=O)c2nnn3c2nc(N2CCN(C)CC2)c2sccc23)c1 | nt | -16% | ? | nt | 16µM* | ?
CO[C@H]1C[C@H](O[C@H]2[C@H](C)O[C@@H](O[C@@H]3/C(C)=C/C[C@@H]4C[C@@H](C[C@]5(C=C[C@H](C)[C@@H](C6CCCCC6)O5)O4)OC(=O)[C@@H]4C=C(C)[C@@H](O)[C@H]5OC/C(=C\C=C\[C@@H]3C)[C@]54O)C[C@@H]2OC)O[C@@H](C)[C@@H]1O | 3.2µM* | nt | nt | nt | 2.7µM* | 4.7µM*
CC(Cc1ccccc1Sc1ccc(O)cc1)N(C)C (configuration not stated) | i | -43% | 24% | -16% | ? | 21µM*
COc1ccc(OC(=O)N2C/C(=C/c3ccccc3)C(=O)/C(=C\c3ccccc3)C2)cc1 | 32µM* | -5% | ? | ? | 1.2µM* | 1.5µM*
CCOCCCNC(=O)c1c[nH]c2ccc(S(=O)(=O)N(C)c3ccc(Cl)cc3F)cc2c1=O | i | -24% | -12% | -11% | 23µM* | 16µM*
Clc1ccccc1CNC1CN2CCC1CC2 (configuration not stated) | i | -14% | 8% | 16% | ? | -8%
CCc1cccc(C)c1N(C(=O)CCl)C(C)COC (configuration not stated) | nt | nt | nt | nt | ? | -17%
O=C(NC(O)C(Cl)(Cl)Cl)NC(O)C(Cl)(Cl)Cl (configuration not stated) | i | nt | nt | 6% | 7% | -17%

Screening results: PubChem, National Center for Advancing Translational Sciences (NCATS)
